# Screening data from PubChem BioAssay.
# Only some compounds are listed: those with a hit (about 12% of all), similar ones and a draw of the others.
# JMJD2A Tudor inh: inhibitors of human JMJD2A Tudor domain; AlphaScreen JMJD2A-Tudor / H3K4me3 peptide binding; Potency, µM (titrated, usually from 114 µM), without a hit: top-dose activity change, negative = inhibition, usual class: inhibitors; 390,000 tested, 4.4% active; AID 504339; also: potency is read from the fitted curve at half-maximal effect; % is scaled to controls: 0 for no effect and ±100 for the full control effect; nearly all actives have a fitted effect of over 50% in size
# G9a inh: blocks human histone lysine methyltransferase G9a; Q96KQ7; G9a H3K9 monomethylation, AlphaScreen, 2 h; Potency, µM (doses to about 102 µM), without a hit: at the top dose activity, negative = inhibition, hits mostly inhibitors; 350,000 tested, 8.8% active; AID 504332; also: potency is read from the fitted curve at half-maximal effect; % is scaled to controls: 0 for no effect and ±100 for the full control effect; nearly all actives have a fitted effect of over 75% in size
#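 Quantitative HTS format: methyltransferase activity on a biotin-tagged H3K9 peptide is measured by AlphaScreen, using a rabbit anti-monomethyl-H3K9 antibody with streptavidin donor and anti-IgG acceptor beads. Final levels are 20 nM enzyme, 500 nM peptide, 20 uM SAM; 2 h RT.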
# HP1b chromo inh: inhibitors of HP1-beta chromodomain binding to methylated histone tails | AlphaScreen HP1-beta / biotin-H3K9me3 peptide binding | Potency, µM (series often up to 114 µM), inactives show at the top dose activity change, negative = inhibition, hits mostly inhibitors | 390,000 tested, 0.56% active; also: potency is read from the fitted curve at half-maximal effect; nearly all actives have a fitted effect of over 70% in size
# Target sequence (P83916 whole entry, looked up): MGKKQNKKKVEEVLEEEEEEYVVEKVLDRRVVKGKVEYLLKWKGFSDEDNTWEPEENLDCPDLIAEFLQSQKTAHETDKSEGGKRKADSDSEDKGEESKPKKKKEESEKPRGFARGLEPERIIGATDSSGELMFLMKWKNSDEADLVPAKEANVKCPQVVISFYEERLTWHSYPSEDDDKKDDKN
#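 Compound inhibition of the preformed complex between 50 nM HP1-beta and 50 nM biotinylated H3K9me3 peptide was read by AlphaScreen. Buffer was PBS pH 7.4 with 0.01% Tween-20. Incubations ran 30 min at room temperature, with 10 ug/mL donor/acceptor beads.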
# BAZ2B inh: blocks human BAZ2B | 360,000 tested, 4.4% active | Q9UIF8 | Potency, µM (titrated, usually from 114 µM), for inactives: at the highest dose activity change, negative = inhibition, actives largely listed as inhibitors | AlphaScreen BAZ2B-H3K14Ac peptide displacement; also: potency is read from the fitted curve at half-maximal effect; % is scaled to controls: 0 for no effect and ±100 for the full control effect; nearly all actives have a fitted effect of over 60% in size
#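 Complex of BAZ2B and biotin-H3K14Ac (50 nM apiece) forms over 30 min at RT, then faces library compounds up to 110 uM for another 30 min; AlphaScreen beads added, 20 min dark incubation, luminescence read.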
# PLK1 PBD block: inhibitors of human PLK1 polo-box domain binding. P53350. Plk1 PBD binding of FITC phosphopeptide, fluorescence polarization. Potency, µM, inactives show max response, negative = inhibition, most hits filed as inhibitors. 360,000 tested, 2.8% active. AID 720504; also: potency is read from the fitted curve at half-maximal effect; series mostly up to about 57 µM; % is scaled to controls: 0 for no effect and ±100 for the full control effect; nearly all actives have a fitted effect of over 65% in size
# PI5P4Ka inh: inhibitors of human PI5P4K alpha; P48426; PI5P4Kalpha enzyme, ADP-Glo luminescence, 60 min; hits give low values; max response, %; 330,000 tested, 1.2% active; AID 652105; active = max response of -50% or lower; inconclusive = between -30% and -50%; inactive = -30% or higher; also: value at the top dose of about 77 µM; % is scaled to controls: 0 for no effect and ±100 for the full control effect
# Target sequence (P48426 whole entry, looked up): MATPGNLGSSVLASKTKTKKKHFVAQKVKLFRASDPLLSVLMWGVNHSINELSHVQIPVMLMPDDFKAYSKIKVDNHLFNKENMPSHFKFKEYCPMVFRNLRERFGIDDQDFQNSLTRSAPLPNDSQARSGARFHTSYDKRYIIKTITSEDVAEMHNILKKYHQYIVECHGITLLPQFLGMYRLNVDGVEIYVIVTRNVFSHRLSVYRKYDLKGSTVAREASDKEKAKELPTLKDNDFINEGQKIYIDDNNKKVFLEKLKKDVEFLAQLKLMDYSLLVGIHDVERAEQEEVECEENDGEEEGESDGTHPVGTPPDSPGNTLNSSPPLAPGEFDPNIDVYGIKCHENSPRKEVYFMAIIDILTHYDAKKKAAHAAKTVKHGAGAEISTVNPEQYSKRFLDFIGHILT
#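 qHTS, 1536-well: enzyme/substrate mix, compound by pin tool, 5 microM ATP final; RT 60 min; ADP-Glo reagents 1 (45 min) then 2 (30 min); luminescence.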
# The depositor's hits bear a star; ? = inconclusive; . = no result given; [ ] = dose if it differs, or a comment. Unless noted, calls follow the shape of the dose curve; as a rule, active = well fitted curve in the direction sought with a large enough effect; inconclusive = small, poorly fitted or top-dose-only effect, or another doubt; inactive = no such curve, though single readings can be large; an effect the other way counts as inactive or inconclusive.
SMILES,JMJD2A Tudor inh,G9a inh,HP1b chromo inh,BAZ2B inh,PLK1 PBD block,PI5P4Ka inh
COc1ccc(S(=O)(=O)Nc2ccc(Oc3ncccn3)c(Cl)c2)cc1,-21%[11.4 µM],0%[59 µM],?,2%,5.3µM*,?
O=C(NNC(=O)c1sccc1-n1cccc1)c1ccccc1,-27%[11.4 µM],6%[59 µM],-25%,-2%,24µM*,-17
O=C1CC(c2ccc(O)cc2)Oc2cc(O)cc(O)c21 (configuration not stated),-15%,-5%,27%,-10%,-11%,-14
CCN(/N=C/c1ccc(Cl)cc1)c1cc(=O)n(C)c(=O)[nH]1,40µM*,-1%[59 µM],9%,1%,-18%,-5
COc1ccccc1N1CCN(C(=O)c2cc(-c3ccccc3)on2)CC1,-14%,16%[59 µM],24%,-15%,-2%,2
CC(=O)NCCNc1nc(-c2cccc(C#N)c2)nc2ccccc12,.,-5%[0.501 µM],.,.,.,.
COc1cccc(C2Cc3ccccc3C(=O)O2)c1 (configuration not stated),9%,39%,46%,-3%,7%,-5
Cc1ccc(S(=O)(=O)N(C)C[C@H]2OCCCC[C@@H](C)Oc3ccc(NC(=O)Cc4ccccc4)cc3C(=O)N([C@H](C)CO)C[C@@H]2C)cc1,.,.,.,.,-5%,3
Cc1nc(NC(=O)CCl)sc1C(=O)N(C)C,-3%,?,40%,2%,-11%,0
Oc1ccccc1/C=N/n1c(COc2ccccc2)n[nH]c1=S,79µM*,2.5µM*,?,-35%,?,-10
CO/N=C/C1C(=O)NN=C1c1ccccc1 (configuration not stated),13µM*,?,17%,?,4%,3
COc1ccccc1N1CCN(C(=O)c2cc(-c3ccco3)on2)CC1,?,45µM*,3%,-8%,-7%,-11
CCC(=O)Nc1ccc(N2CCOCC2)c(S(=O)(=O)Nc2ccc(Cl)cc2)c1,79µM*,?,?,3%,7.5µM*,?
O=Cc1ccc2noc(-c3ccc(Cl)cc3)c2c1,-6%,22µM*,23%,-5%,-8%,-24
CC[C@H]1C=C[C@@H](C(C(=O)OC)C(=O)OC)CN1C(C)=O,?,.,43%,.,27µM*,?
CCC[n+]1c(C)sc2c3c(ccc21)CCCC3,45µM*,50µM*,40µM*,-23%,?,-55*
COc1cc(OC)c(NC(=O)Nc2ccc3c(c2)N(C)C(=O)c2ccccc2S3)cc1Cl,-32%,-7%[59 µM],12%,-22%,.,.
CC(C)OC(=O)c1cc2c(ccn2C)n1CC(=O)N(Cc1ccccc1)c1ccccc1,18µM*,25µM*,?,25µM*,-5%,2
CCn1c(N)c(C(=O)Nc2ccccc2C(=O)OC)sc1=S,-16%[11.4 µM],?,?,?,12µM*,-13
CCN(CC)CCNC(=O)c1ccc(NC(=O)COc2ccc3c(c2)CCC3)cc1,-29%,-17%[59 µM],9%,-7%,-9%,7
COc1ccc(-n2c(=O)c3ccccc3n(Cc3ccccc3C)c2=O)c(OC)c1,-20%,-3%[59 µM],10%,-10%,.,.
O=C(c1cccc(Cl)c1)C1CCCN(Cc2ccc(N3CCNC3=O)cc2)C1 (configuration not stated),?,50µM*,8%,?,-4%,10
COCCN(C(=O)CCCc1nc2ccccc2s1)c1c(N)n(CC(C)C)c(=O)[nH]c1=O,-3%,?,41%,8%,24µM*,-6
CN(C)CCCN(C(=O)COc1ccccc1)c1nc2ccc(Cl)cc2s1,-22%,?,4%,.,-7%,3
O=c1c2cc([N+](=O)[O-])ccc2sn1-c1ccccc1,.,.,.,.,2.7µM*,-100*
SMILES,JMJD2A Tudor inh,G9a inh,HP1b chromo inh,BAZ2B inh,PLK1 PBD block,PI5P4Ka inh
COc1ccccc1N(C)S(=O)(=O)c1ccc(C(=O)N(C)Cc2ccc(OC(F)F)cc2)cc1,-16%,-20%,15%,-2%,-12%,-4
Cc1ccc(NC(=O)CN2C(=O)NC(C)(c3ccc(Cl)cc3)C2=O)cc1 (configuration not stated),-8%,11%,4%,6%,-14%,11
O=C(CCc1c[nH]c2ccccc12)OCc1cccc([N+](=O)[O-])c1,?,40µM*,?,?,-4%,-4
COCC(=O)N(Cc1ccco1)c1nnc(C2CCOC2)s1 (configuration not stated),-1%,79µM*,37%,13%,-1%,1
Cc1ccc(NC(=O)CCN2CC(C)OC(C)C2)cc1C (configuration not stated),-2%,.,28%,10%,0%,-4
Cc1cc(F)ccc1Oc1cc(NN2CCCCC2)c([N+](=O)[O-])cc1[N+](=O)[O-],?,?,-15%,?,-8%,52
COc1ccc(C2c3[nH]c4ccccc4c3C[C@H]3C(=O)N(C)CC(=O)N23)cc1OC (some centres not stated),-23%,-27%,25%,-21%,-7%,0
Cc1nc(NC(=O)C(Cl)Cl)sc1C(=O)N(C)C,79µM*,?,10%,?,?,-6
CCOC(=O)c1ccc(NC(=O)c2nc(S(=O)(=O)Cc3ccccc3)ncc2Cl)cc1,-16%,22µM*,-11%[57 µM],-29%,12µM*,-15
O=C1C2=C(NC(=S)NC2c2ccc(Cl)cc2)NC(c2ccc(Cl)cc2)N1c1ccc(Cl)cc1 (configuration not stated),?,50µM*,18%,?,-2%,-52*
COc1ccccc1CNC(=O)Cn1c(=O)nc(-c2ccccc2F)c2cc(Cl)ccc21,-10%,1%[12.7 µM],34%,-16%,.,.
COc1ccc(NC(=O)Cn2ccn(-c3ccc(C)c(C)c3)c(=O)c2=O)cc1Cl,29%,1%[59 µM],22%,-11%,.,.
CCn1nc(C(=O)OCC(=O)Nc2ncc(Cl)c(C)c2Cl)c2ccccc2c1=O,?,50µM*,-15%,?,-15%,?
Cc1csc(NC(=O)CSc2ccc(-c3ccccn3)nn2)n1,22µM*,3%,13%,7.1µM*,-3%,-7
CCn1nc(NC(=O)Cc2ccc(OC)cc2)c2cc3cc(C)ccc3nc21,-9%,45µM*,23%,-4%,-8%,2
CCOC(=O)c1scc(-c2ccccc2)c1S(=O)(=O)Nc1ccc(N(C)C)cc1,14µM*,4.5µM*,?,20µM*,.,.
COc1ccc(NC2=C(c3ccc(C(F)(F)F)cc3)C(=O)c3ccccc32)cc1,-4%,8%[59 µM],21%,-6%,.,.
COc1ccccc1C(O)c1ncc(-c2ccc(Cl)cc2)[nH]1 (configuration not stated),.,.,.,.,-3%,0
